Common to all, as to experiment: PBM; 200 nM protein, PBS
What all share (conditions): dsDNA, one strand shown

The target of test [1] is T1, SIX6 (Homo sapiens, UniProt O95475 114-200, L167I).
T1 sequence: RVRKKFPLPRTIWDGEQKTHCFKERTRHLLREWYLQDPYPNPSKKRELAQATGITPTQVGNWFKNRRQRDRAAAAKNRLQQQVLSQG

Test [2] addresses T2, SIX6 (Homo sapiens, UniProt O95475 114-200, L143V).
T2 sequence: T1 sequence with L30V, I54L

Test [3] has as its target T3, SIX6 (Homo sapiens, UniProt O95475 114-200, H141N).
T3 sequence: T1 sequence with H28N, I54L

Test [4] addresses T4, SIX6 (Homo sapiens, UniProt O95475 114-200, T165P).
T4 sequence: T1 sequence with T52P, I54L

Test [5] deals with T5, SIX6 (Homo sapiens, UniProt O95475 114-200, L167M).
T5 sequence: T1 sequence with I54M

For test [6], the target named is T6, SIX6 (Homo sapiens, UniProt O95475 114-200, L143M).
T6 sequence: T1 sequence with L30M, I54L

In test [7] the target is T7, SIX6 (Homo sapiens, UniProt O95475 114-200, L143I).
T7 sequence: T1 sequence with L30I, I54L

Test [8] addresses T8, SIX6 (Homo sapiens, UniProt O95475 114-200, T165G).
T8 sequence: T1 sequence with T52G, I54L

The target of test [9] is T9, SIX6 (Homo sapiens, UniProt O95475 114-200, T139Q).
T9 sequence: T1 sequence with T26Q, I54L

In test [10] the target is T10, SIX6 (Homo sapiens, UniProt O95475 114-200, T165A).
T10 sequence: T1 sequence with T52A, I54L

The target in test [11] is T11, SIX6 (Homo sapiens, UniProt O95475 114-200, L167V).
T11 sequence: T1 sequence with I54V

In test [12] the target is T12, SIX6 (Homo sapiens, UniProt O95475 114-200).
T12 sequence: T1 sequence with I54L

Test [13] addresses T13, SIX6 (Homo sapiens, UniProt O95475 114-200, T165I).
T13 sequence: T1 sequence with T52I, I54L

Numbering of substitutions follows the chain as printed.

Take GATATACC: the binding signal in the test with SIX6 [1] was 11.1 upbm affinity estimate (log intensity, higher = more binding, comparable within an allelic series); with SIX6 [2] it was 10.4 upbm affinity estimate (log intensity, higher = more binding, comparable within an allelic series); with SIX6 [3], 11.2 upbm affinity estimate (log intensity, higher = more binding, comparable within an allelic series); with SIX6 [4], 9.81 upbm affinity estimate (log intensity, higher = more binding, comparable within an allelic series); in the test with SIX6 [5] it was 10.9 upbm affinity estimate (log intensity, higher = more binding, comparable within an allelic series); with SIX6 [6], 11 upbm affinity estimate (log intensity, higher = more binding, comparable within an allelic series). For the same sequence, the binding signal was 10.5 upbm affinity estimate (log intensity, higher = more binding, comparable within an allelic series) with SIX6 [7]; 11.1 upbm affinity estimate (log intensity, higher = more binding, comparable within an allelic series) with SIX6 [8]; 11.2 upbm affinity estimate (log intensity, higher = more binding, comparable within an allelic series) with SIX6 [9]; 11.1 upbm affinity estimate (log intensity, higher = more binding, comparable within an allelic series) with SIX6 [10]; 10.9 upbm affinity estimate (log intensity, higher = more binding, comparable within an allelic series) in the test with SIX6 [11]; 11 upbm affinity estimate (log intensity, higher = more binding, comparable within an allelic series) in the test with SIX6 [12]. For the same sequence, the binding signal with SIX6 [13] was 11.1 upbm affinity estimate (log intensity, higher = more binding, comparable within an allelic series).
Turning to GTATCAAC, the binding signal in the test with SIX6 [1] is 11.2 upbm affinity estimate (log intensity, higher = more binding, comparable within an allelic series); in the test with SIX6 [2], 10.3 upbm affinity estimate (log intensity, higher = more binding, comparable within an allelic series); with SIX6 [3], 11.3 upbm affinity estimate (log intensity, higher = more binding, comparable within an allelic series); with SIX6 [4] it was 9.76 upbm affinity estimate (log intensity, higher = more binding, comparable within an allelic series); with SIX6 [5] it was 10.6 upbm affinity estimate (log intensity, higher = more binding, comparable within an allelic series); with SIX6 [6] it was 11 upbm affinity estimate (log intensity, higher = more binding, comparable within an allelic series). Moreover, the binding signal with SIX6 [7] is 10.4 upbm affinity estimate (log intensity, higher = more binding, comparable within an allelic series); with SIX6 [8], 11.4 upbm affinity estimate (log intensity, higher = more binding, comparable within an allelic series); with SIX6 [9], 11.3 upbm affinity estimate (log intensity, higher = more binding, comparable within an allelic series); with SIX6 [10], 11.3 upbm affinity estimate (log intensity, higher = more binding, comparable within an allelic series); with SIX6 [11] it was 11 upbm affinity estimate (log intensity, higher = more binding, comparable within an allelic series); with SIX6 [12], 11.1 upbm affinity estimate (log intensity, higher = more binding, comparable within an allelic series). Moreover, the binding signal with SIX6 [13] is 11.1 upbm affinity estimate (log intensity, higher = more binding, comparable within an allelic series).
As for CAGGACCG, the binding signal with SIX6 [1] is 9.24 upbm affinity estimate (log intensity, higher = more binding, comparable within an allelic series); with SIX6 [2], 9.05 upbm affinity estimate (log intensity, higher = more binding, comparable within an allelic series); with SIX6 [3], 9.24 upbm affinity estimate (log intensity, higher = more binding, comparable within an allelic series); with SIX6 [4] it was 9.18 upbm affinity estimate (log intensity, higher = more binding, comparable within an allelic series); with SIX6 [5] it was 9.01 upbm affinity estimate (log intensity, higher = more binding, comparable within an allelic series); in the test with SIX6 [6] it was 9.2 upbm affinity estimate (log intensity, higher = more binding, comparable within an allelic series). For the same sequence, the binding signal was 9.14 upbm affinity estimate (log intensity, higher = more binding, comparable within an allelic series) in the test with SIX6 [7]; 9.28 upbm affinity estimate (log intensity, higher = more binding, comparable within an allelic series) in the test with SIX6 [8]; 9.23 upbm affinity estimate (log intensity, higher = more binding, comparable within an allelic series) in the test with SIX6 [9]; 9.16 upbm affinity estimate (log intensity, higher = more binding, comparable within an allelic series) with SIX6 [10]; 9.19 upbm affinity estimate (log intensity, higher = more binding, comparable within an allelic series) with SIX6 [11]; 9.17 upbm affinity estimate (log intensity, higher = more binding, comparable within an allelic series) with SIX6 [12]. Further, the binding signal with SIX6 [13] is 9.13 upbm affinity estimate (log intensity, higher = more binding, comparable within an allelic series).
As for GTGATATA, the binding signal in the test with SIX6 [1] is 11.3 upbm affinity estimate (log intensity, higher = more binding, comparable within an allelic series); with SIX6 [2], 10.5 upbm affinity estimate (log intensity, higher = more binding, comparable within an allelic series); in the test with SIX6 [3] it was 11.3 upbm affinity estimate (log intensity, higher = more binding, comparable within an allelic series); with SIX6 [4] it was 9.96 upbm affinity estimate (log intensity, higher = more binding, comparable within an allelic series); with SIX6 [5] it was 11 upbm affinity estimate (log intensity, higher = more binding, comparable within an allelic series); in the test with SIX6 [6] it was 10.9 upbm affinity estimate (log intensity, higher = more binding, comparable within an allelic series). Besides, the binding signal is 10.4 upbm affinity estimate (log intensity, higher = more binding, comparable within an allelic series) in the test with SIX6 [7]; 11.3 upbm affinity estimate (log intensity, higher = more binding, comparable within an allelic series) in the test with SIX6 [8]; 11.1 upbm affinity estimate (log intensity, higher = more binding, comparable within an allelic series) with SIX6 [9]; 11.3 upbm affinity estimate (log intensity, higher = more binding, comparable within an allelic series) with SIX6 [10]; 11.1 upbm affinity estimate (log intensity, higher = more binding, comparable within an allelic series) in the test with SIX6 [11]; 11.1 upbm affinity estimate (log intensity, higher = more binding, comparable within an allelic series) with SIX6 [12]. In addition, in the test with SIX6 [13], the binding signal was 11.2 upbm affinity estimate (log intensity, higher = more binding, comparable within an allelic series).
Turning to ACTGCCGG, the binding signal was 9.01 upbm affinity estimate (log intensity, higher = more binding, comparable within an allelic series) with SIX6 [1]; 9.11 upbm affinity estimate (log intensity, higher = more binding, comparable within an allelic series) with SIX6 [2]; 9.15 upbm affinity estimate (log intensity, higher = more binding, comparable within an allelic series) with SIX6 [3]; 9.02 upbm affinity estimate (log intensity, higher = more binding, comparable within an allelic series) with SIX6 [4]; 9.04 upbm affinity estimate (log intensity, higher = more binding, comparable within an allelic series) in the test with SIX6 [5]; 9.15 upbm affinity estimate (log intensity, higher = more binding, comparable within an allelic series) with SIX6 [6]. The binding signal with SIX6 [7] is 9.19 upbm affinity estimate (log intensity, higher = more binding, comparable within an allelic series); with SIX6 [8], 9.17 upbm affinity estimate (log intensity, higher = more binding, comparable within an allelic series); in the test with SIX6 [9], 9.29 upbm affinity estimate (log intensity, higher = more binding, comparable within an allelic series); with SIX6 [10], 9.08 upbm affinity estimate (log intensity, higher = more binding, comparable within an allelic series); with SIX6 [11], 9.11 upbm affinity estimate (log intensity, higher = more binding, comparable within an allelic series); with SIX6 [12], 9.23 upbm affinity estimate (log intensity, higher = more binding, comparable within an allelic series). Also, in the test with SIX6 [13], the binding signal was 9.16 upbm affinity estimate (log intensity, higher = more binding, comparable within an allelic series).

These data come from PMC11006913.
